This passage reports Percent Effect results from ChEMBL document CHEMBL3988442, “University of Dundee, Small-Polar-MMV Screening Library” (2021).

Test [1] deals with T1, Aspartate--tRNA(Asp/Asn) ligase (Mycobacterium tuberculosis (strain ATCC 25618 / H37Rv)) (UniProt P9WFW3).
T1 sequence (whole entry): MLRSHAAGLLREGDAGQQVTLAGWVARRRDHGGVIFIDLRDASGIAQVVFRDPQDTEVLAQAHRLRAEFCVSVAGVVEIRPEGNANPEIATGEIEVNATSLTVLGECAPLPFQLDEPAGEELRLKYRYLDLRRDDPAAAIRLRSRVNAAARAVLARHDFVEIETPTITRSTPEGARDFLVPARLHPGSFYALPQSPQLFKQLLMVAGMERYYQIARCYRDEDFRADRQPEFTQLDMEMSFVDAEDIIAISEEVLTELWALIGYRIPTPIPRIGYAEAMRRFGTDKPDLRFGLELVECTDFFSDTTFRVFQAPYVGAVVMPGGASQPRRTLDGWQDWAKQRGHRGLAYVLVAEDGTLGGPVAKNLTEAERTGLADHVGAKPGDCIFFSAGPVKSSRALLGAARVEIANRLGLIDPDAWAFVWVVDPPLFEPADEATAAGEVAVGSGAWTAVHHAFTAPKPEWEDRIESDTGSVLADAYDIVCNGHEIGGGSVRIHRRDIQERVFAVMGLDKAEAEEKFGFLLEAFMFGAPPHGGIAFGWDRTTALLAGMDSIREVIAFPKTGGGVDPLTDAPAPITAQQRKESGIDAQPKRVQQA
Kind of test: Assay for Asp RNA synthetase-1 from Mycobacterium tuberculosis. It counts as functional. Also noted: scale not given: direction of the effect not stated beside the values. Conditions: 30 µM.

Test [2] addresses Shiga toxin 2 (Escherichia coli O157:H7) (UniProt P09385+P09386). Nature of the test: E. coli 0.157:H7 Shiga Toxin SOP - stx2 screening assay. It counts as functional. Also noted: scale not given: direction of the effect not stated beside the values. The conditions noted are these: 30 µM.

For the compound `CCN(Cc1cccc(Cl)c1)Cn1nc(C)c2c(C)onc2c1=O`, the Percent Effect in test [1] is -2.62%; in test [2], 21.7%.

`CC(C)CC(CNC(=O)NCc1cc[nH]n1)N1CCOCC1` (stereo not given): the Percent Effect in test [1] is -6.68%; in test [2] it was -30.7%.

For the compound `CC(=O)N1CCCN(C(=O)NCCc2cc(Cl)cc(Cl)c2)CC1`, the Percent Effect in test [1] is -1.44%; in test [2], -10%.

Consider `Cc1n[nH]c(C2CN(C(=O)CCc3ccsc3)CCO2)n1` (stereo not given), for which the Percent Effect was 3.08% in test [1] and -2.19% in test [2].

For `O=C(c1nc(-c2ccc3cc[nH]c3c2)no1)N1CCCC1`, the Percent Effect in test [1] was -0.958%; in test [2], -77.4%.

In the case of `O=S(=O)(NCC1CCN(c2cnccn2)CC1)c1c(F)cccc1F`, the figures for the Percent Effect in test [1] and in test [2] were -2.55% and 4.65%, respectively.

`CC(C)C(=O)N1CCCC(c2cc(C(F)F)n3ncnc3n2)C1` (stereo not given): the Percent Effect is 1.92% in test [1] and -11.7% in test [2].

Take `Cc1ccc(CN2C[C@@H]3COC[C@H](C(=O)N4CCCCO4)[C@@H]3C2)o1`: the Percent Effect in test [1] was 1.57%; in test [2], -5.34%.

For `Cc1nc(CCN(C)C(=O)C2COc3ccccc3C2)no1` (stereo not given), the Percent Effect in test [1] was 0.743%; in test [2], -10.1%.

`CC(=O)N1CCN(Cn2nc(-c3ccc(F)cc3)oc2=O)CC1`: the Percent Effect is 0.698% in test [1] and -18.6% in test [2].

`Cn1cc(C(=O)N[C@@H]2CN(Cc3cccs3)[C@@H]3CCCO[C@@H]32)cn1`: the Percent Effect in test [1] is 1.75%; in test [2] it was -2.87%.

On to `COc1cc2cc(C(=O)O)n(C)c2c(OC)c1OC`, for which the Percent Effect in test [1] was -3.95%; in test [2], 1.12%.

As to `Cn1cc(C(=O)NC2CCN(C(=O)NCCSC(F)(F)F)CC2)cn1`, the Percent Effect is 0.597% in test [1] and -30.6% in test [2].

On to `c1cnc(N2CCOC3(CCN(CC4CCCCC4)CC3)C2)nc1`, for which the Percent Effect in test [1] was -0.897%; in test [2], -3.02%.

As to `CN(C)C(CNC(=O)c1cccc(-n2cnnn2)c1)c1ccccc1Cl` (stereo not given), the Percent Effect in test [1] was 3.08%; in test [2], -14.9%.

For `CC(=O)c1cn(CCC(=O)N[C@H](C(=O)O)C(C)C)c2ccccc12`, the Percent Effect in test [1] is -1.95%; in test [2], -36.7%.

`Cc1nc(Nc2nccs2)cc(C2CCCN2C2CCOCC2)n1` (stereo not given): the figures for the Percent Effect in test [1] and in test [2] were -3.08% and 3.58%, respectively.

`O=C(c1cc(COc2ccc3c(c2)OCO3)[nH]n1)N1CCCC1`: the Percent Effect was 0.912% in test [1] and -23.7% in test [2].

In the case of `COCC1CN(Cc2ccc(C)o2)Cc2ncn(CC3CC3)c21` (stereo not given), the Percent Effect is -3.92% in test [1] and -13.7% in test [2].

`COc1ccccc1C(=O)N1CCCC1Cn1cc(C)cn1` (stereo not given): the Percent Effect in test [1] amounted to 3.31%; in test [2] it was 26.5%.

In the case of `Cc1ccc(C(=O)NC(C)CN2CCCC2=O)c(=O)[nH]1` (stereo not given), the Percent Effect is -2.42% in test [1] and -3.66% in test [2].

For the compound `CC(C)c1nc(C2CCCN2CCc2ccncc2)no1` (stereo not given), the Percent Effect was 1.61% in test [1] and -7.28% in test [2].

Turning to `O=C(c1ccnnc1)N1C[C@H]2CCC[C@@]2(COCC2CCOCC2)C1`, the results for the Percent Effect in test [1] and in test [2] were 3.07% and -0.366%, respectively.

For the compound `CC(C)(CNC(=O)CCOc1cccc(F)c1)C(N)=O`, the Percent Effect is -0.256% in test [1] and 29.6% in test [2].

As to `COc1c(CNCc2ccnc(N3CCCC3)c2)c(C)nn1C`, the Percent Effect in test [1] is 2.34%; in test [2], -55.3%.

For `COC(=O)c1ccccc1NC(=O)c1nc2ccccc2n(C)c1=O`, the Percent Effect was 2.38% in test [1] and -9.47% in test [2].

Consider `O=C(c1ccc[nH]1)N1CCC2(CC1)C(=O)Nc1ccccc12`, for which the Percent Effect in test [1] is -1.68%; in test [2] it was 16.7%.

With `Cc1csc2c(=O)n3c(nc12)CCN(C(=O)c1cccnc1)CC3`, the Percent Effect in test [1] was -0.521%; in test [2] it was 6.12%.

Regarding `CC(C)(C)c1nnc(CN2CCN(CC(O)c3ccccc3)CC2)o1` (stereo not given), the Percent Effect is -8.31% in test [1] and 10.2% in test [2].

As to `CC(NC(=O)NCC1(c2ccc(F)cc2)CCC1)c1nncn1C` (stereo not given), the results for the Percent Effect in test [1] and in test [2] were 2.25% and 32.9%, respectively.

As to `CN(Cc1ncc[nH]1)S(=O)(=O)c1cccc(C(=O)N2CCOCC2)c1`, the Percent Effect is 8.16% in test [1] and -12.2% in test [2].

With `O=C(c1cscn1)N1CC[C@]2(C[C@@H](OCCN3CCCC3)CO2)C1`, the Percent Effect is -3.81% in test [1] and -17.4% in test [2].

As for `Cc1cc(CN(C)C(=O)C2CCCN(C(=O)c3ccc(Cl)cc3)C2)no1` (stereo not given), the Percent Effect in test [1] is 8.83%; in test [2] it was -26.7%.

For `CCc1cc(O)nc(C2CCCN2C(=O)c2cc(C)no2)n1` (stereo not given), the Percent Effect in test [1] amounted to 7.1%; in test [2], 1.09%.

In the case of `COc1nn(C)c2c1CCCN(C(=O)c1cc[nH]n1)C2`, the Percent Effect in test [1] was 0.229%; in test [2] it was -2.49%.

Regarding `COc1cccc(CCC2CCCN(C(=O)c3n[nH]c4c3CCC4)C2)c1` (stereo not given), the Percent Effect in test [1] is 2.06%; in test [2], -1.83%.

Regarding `CC(C)c1csc(C2CCCN(C(=O)Cn3ccccc3=O)C2)n1` (stereo not given), the results for the Percent Effect in test [1] and in test [2] were -3.63% and -29.5%, respectively.

For `O=C(CCc1ccc(Cl)s1)N1CCCC(n2cncn2)C1` (stereo not given), the Percent Effect in test [1] stood at 2.08%; in test [2], 5.05%.

With `c1cn2c(n1)CN(CC1CC1)CC(CN1CCOCC1)C2` (stereo not given), the Percent Effect in test [1] is 11.1%; in test [2], -18%.

Regarding `CN(C)CCN1C(=O)CCC12CCN(C(=O)c1cccnc1)CC2`, the results for the Percent Effect in test [1] and in test [2] were -0.637% and -8.32%, respectively.

Take `NC(=O)CN1CCC(C(=O)N2CCCC(OCc3cccnc3)C2)CC1` (stereo not given): the Percent Effect is -13.4% in test [1] and 18% in test [2].

For `CCOCCCn1c(NC(=O)c2scnc2C)nc2ccccc21`, the Percent Effect was -5.62% in test [1] and -30.2% in test [2].

With `CCc1[nH]ncc1C(=O)N1CCCC(n2cccn2)C1` (stereo not given), the Percent Effect in test [1] is -2.98%; in test [2] it was 3.89%.

`CC(=O)N1CCCC1c1cc(N2CCN(C3CCCC3)CC2)cc(C)n1` (stereo not given): the Percent Effect in test [1] is -4.16%; in test [2] it was 5%.

For the compound `CCOC(=O)CNC(=O)c1cccnc1Oc1ccc(Cl)cc1`, the Percent Effect is -1.89% in test [1] and 6.74% in test [2].
